# Reference: PubChem BioAssay AID1259422 (The Scripps Research Institute Molecular Screening Center, 2018)
# Out of some 640,000 compounds screened, about 9,300 (1.5%) were called active. This excerpt belongs to a sample that is enriched for actives. Values without a mark were called inactive. Rule as the data show it: active = inhibition above about 32%; inactive = the rest.
# Assay: TEAD-YAP interaction inhibition, primary screen, TEAD-YAP interaction inhibitor project, luminescence, HEK-TIYL cells (AID 1259422);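 also: 0% = median of test compound wells and 100% = reference inhibitor wells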
# Details: TEAD-Gal4/YAP UAS-luciferase luminescence, at 9.12 µM, hits give high values
row,SMILES,inhibition
1,Oc1c(C(c2cccnc2)N2CCOCC2)ccc2cccnc12 (configuration not stated),29%
2,COc1ccc(Cl)cc1C1=N/C(=C\c2coc3ccccc3c2=O)C(=O)O1,1.35%
3,O=C(COc1ccc(Cl)cc1)Nc1ncc(Cc2ccc(F)cc2)s1,5.3%
4,COc1ccc(-n2nnnc2-c2nc3ccccc3s2)cc1,74.2% (active)
5,COc1cc(OC)cc(C(=O)N/N=C(\C)CC(=O)Nc2ccccc2-c2ccccc2)c1,51.5% (active)
6,N#Cc1cccc(-c2ccnc(Nc3ccc(N4CCOCC4)cc3)n2)c1,-9.11%
7,Cc1ccc(S(=O)(=O)n2nc(C#N)c(C#N)c2N)cc1,-5.77%
8,COc1ccc(C2CC(C(F)(F)F)n3ncc(C(=O)N4CCN(c5cccc(Cl)c5)CC4)c3N2)cc1OC (configuration not stated),-6.74%
9,Cn1nnc2c(N3CCN(CC(=O)Nc4ccccc4F)CC3)ncnc21,3.56%
10,CCOC(=O)c1cc([N+](=O)[O-])sc1NC(=O)c1cc(Cl)sc1Cl,1.62%
11,COc1cccc(C=Nc2ccc(N)c(Cl)c2)c1O,6.6%
12,CCC(=O)Nc1ccc(NC(=O)COc2ccc(Br)cc2)cc1C,0.24%
13,Cc1ncccc1-c1ncn(-c2ccc(Nc3nccc(-c4cc(F)cc(N5CCOCC5)c4)n3)cc2)n1,-3.6%
14,CC1Nc2c(c(=O)oc3ccccc23)NC1=O (configuration not stated),-13.4%
15,CC(Oc1ccccc1)c1nc(-c2ccccn2)no1 (configuration not stated),-32.3%
16,CC(Cl)/C(O)=C(\C#N)c1nc2ccccc2[nH]1 (configuration not stated),-6.03%
17,Cc1ccc2nc3c(cc(C#N)c(=O)n3-c3cccc(Cl)c3)c(=O)n2c1,-0.14%
18,COc1ccc(-c2cnn3c(N4CCOCC4)ccnc23)c(OC)c1,-6.8%
19,CC(C)n1cnc2c(NC3CCN(Cc4ccccc4)CC3)nc(Nc3ccc(N4CCOCC4)cc3)nc21,55.8% (active)

row,SMILES,inhibition
1,CCOc1ccc(C(=O)NC(=S)Nc2ccc(N3CCCCC3)cc2)cc1,-3.84%
2,CCc1nc2nonc2c2nc3ccccc3n12,-7.01%
3,Cc1cccc(C)c1NS(=O)(=O)c1ccc2c(c1)oc(=O)n2C,-6.37%
4,Cc1ccc(C2SCC(=O)N2c2ccc(C)cc2)cc1 (configuration not stated),35.1% (active)
5,Cc1ccc(S(=O)(=O)Oc2ccc(Br)cc2C=O)cc1,31.9% (active)
6,CC1CCN(C(=O)c2c[nH]c3ccc(S(=O)(=O)N(C)c4ccc(C(C)C)cc4)cc3c2=O)CC1,-1.81%
7,CCOc1ccc(C2C(C#N)=C(N)N(N(C)C)C3=C2C(=O)CC(c2ccccc2)C3)cc1 (configuration not stated),17.9%
8,Cc1ccc(Nc2nc3nonc3nc2Nc2ccccc2F)cc1,69.4% (active)
9,O=C(/C=C/c1ccc(F)cc1)Nc1ccccc1F,79.4% (active)
10,FC(F)Oc1ccc(-c2csc(=Nc3cccnc3)n2C2CC2)cc1,50.1% (active)
11,Cc1cc(C)n2cc(CN3CCc4ccccc4C3)nc2n1,-0.09%
12,CCC(/C=C1\Sc2ccc(-c3ccccc3)cc2N1CC)=C\c1sc2ccc3ccccc3c2[n+]1CC,21.8%
13,Cc1ccc(CNS(=O)(=O)c2ccc(F)c(C(=O)Nc3cccc(Cl)c3)c2)cc1,-4.88%
14,Cc1ccc(S(=O)(=O)CCc2nnc(NC(=O)c3ccc([N+](=O)[O-])cc3)s2)cc1,-5.17%
15,N#CC(=C1C(=O)c2ccccc2C1=O)c1nc2ccccc2[nH]1,-10.3%
16,CCOC(=O)C1=C(C)N(c2ccc(C)c(C)c2)C(=O)/C1=C\c1cccs1,3.05%
17,CCOC(=O)c1ccc(CN(Cc2ccc(Br)cc2)S(=O)(=O)c2cc(Cl)cc(Cl)c2)cc1,11.6%
18,CCOc1ccc(/C=N/NC(=O)c2cc(-c3cccs3)[nH]n2)cc1,-4.12%
19,Cc1cnc(Nc2ccc(N3CCOCC3)cc2)nc1Nc1ccccc1-c1ncn[nH]1,68.8% (active)

row,SMILES,inhibition
1,CCCCCCCN1C(=O)c2c(Cl)c(Cl)c(Cl)c(Cl)c2C1=O,5.39%
2,COC(=O)/C=C1\Nc2ccccc2OC1=O,-5.86%
3,CN1CCN(NC(=O)c2cc3c(s2)CCCCC3)CC1,12.5%
4,CCN(CC)CCOc1ccc(Nc2cc(Nc3ccccc3C(=O)NC)c(C(F)(F)F)cn2)c(OC)c1,83.4% (active)
5,CC(=O)Nc1ccc(Nc2nc(Cl)nc3c2ncn3-c2ccsc2)cc1,33.8% (active)
6,O=C1/C(=C/c2ccc(-c3ccc([N+](=O)[O-])cc3)o2)C=C(c2ccccc2)N1c1cccc(Br)c1,5.51%
7,Cc1c(/C=N/NC(N)=S)c2ccccc2n1C,-7.34%
8,Cc1cc2c(cc1C)NC(CC(=O)Nc1cccc([N+](=O)[O-])c1)C(=O)N2 (configuration not stated),-4.87%
9,O=C(NCc1ccncc1)C(=O)NCC1OCCCN1S(=O)(=O)c1cccs1 (configuration not stated),0.25%
10,O=C(NC1CC1)c1ccc(-c2nc3ccc(C(=O)NC4CCN(Cc5ccccc5)CC4)cc3s2)cc1,-0.23%
11,CCOC(=O)CC1NCC2c3ccccc3CCN2C1=O (configuration not stated),2.64%
12,Cc1cc(N2CCN(c3ccccn3)CC2)nc2c(C)cccc12,2.36%
13,CCc1ccccc1NC(=O)c1ccc(F)c(S(=O)(=O)NC2CCCCCC2)c1,-8.09%
14,O=C1CCCC2=C1C(c1c(F)cccc1Cl)Nc1ccc(C(=O)c3ccccc3)cc1N2 (configuration not stated),-16.1%
15,CNC(=O)c1ccccc1Nc1cc(NC(=O)Cc2ccc(F)c(F)c2)ncc1C(F)(F)F,65.4% (active)
16,COc1cc(/C=C2/SC(N)=NC2=O)cc(OC)c1OC,6.04%
17,N#CC(C#N)=Cc1ccc(N2CCN(Cc3ccccc3)CC2)c([N+](=O)[O-])c1,4.11%
18,CCOC(=O)C1=C(C)N=c2s/c(=C\c3ccc(N(C)C)c(Br)c3)c(=O)n2C1c1ccc(OC)c(OC)c1 (configuration not stated),-28.6%
19,c1ccc(-n2cnc3c(NCCN4CCOCC4)nc(Nc4ccc(-n5ccnc5)cc4)nc32)cc1,61.3% (active)
